D2 PAM-1 – potentiates the human D2 dopamine receptor allosterically. P14416. potentiation, % (no concentration beside the values). DiscoveRx D2 beta-arrestin cells, luminescence, 90 min; 100% = 57 uM dopamine signal. hit rate 0.23% among 360,000; in the data active = potentiation above about 50%; inconclusive = mostly about 30% to 49%
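D2 cells co-treated with compound plus 50 nM dopamine (EC20) for 90 min at 37 deg C to detect potentiation. Beta-arrestin recruitment was read as enzyme-fragment luminescence after 1 h at ambient temperature. Full response was set by 57 uM dopamine.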
D2 ag-1 – activates the human D2 dopamine receptor | P14416 | DiscoveRx PathHunter D2 beta-arrestin, luminescence, 90 min; 100% = 57 uM dopamine signal | activation, % (concentration not given with the values) | hit rate 0.084% among 360,000 | AID 624465; in the data active = activation above about 40%; inconclusive = between about 15% and that limit
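Agonist mode: compounds alone added to overnight-plated D2 PathHunter cells for 90 min at 37 C, with 57 uM final dopamine (EC100) defining full response. Beta-arrestin recruitment detected by chemiluminescent reagent, read after 1 h at ambient temperature.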
D2 PAM-2 – D2 dopamine receptor (human) potentiation. P14416. AID 485347. potentiation, % at 10 µM. HEK293 T-REx D2, calcium flux, EC20 dopamine potentiation. hit rate 0.34% among 340,000;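 active = potentiation over 3 SD above the plate norm, cut at about 30% in these data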; also: 0% is about no effect
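Tetracycline-induced Hek293 Trex D2 cells, force-coupled to calcium, loaded with no-wash calcium dye. Compound added with 180 s kinetic read for agonism, then EC20 dopamine and a further 180 s read for potentiation.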
D2 ag-2 – D2 dopamine receptor (human) agonism. AID 485358. activation, % at 2 µM. hit rate 0.53% among 340,000. P14416. HEK293 T-REx D2 cells, calcium flux agonist mode;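 active = activation over 3 SD above normal in the single-dose calcium agonist read, cut at about 30% in these data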; also: 0% is about no effect
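Tetracycline-induced HEK293 T-REx cells with force-coupled D2 receptor, plated overnight at 30 C, loaded with no-wash calcium dye. After a 10 s baseline, compound was pin-added and calcium flux read kinetically for 180 s; calcium rises flagged agonists.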
D2 antag – antagonizes the human D2 dopamine receptor | P14416 | HEK293 TREx D2 cells, calcium flux, dopamine EC80 | inhibition, % at 10 µM | hit rate 2% among 340,000 | AID 485344; in the data active = inhibition above about 30%; inactive = below that, where a call was filed; also: 0% is about no effect
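Dopamine at EC80 is the agonist stimulus; test compounds precede it by 180 s. Calcium flux read kinetically in a force-coupled, inducible HEK293 T-REx D2 cell line.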
D3 ag – D3 receptor agonism confirmed, beta-arrestin readout; shares compounds with D2 ag-2; DiscoveRx D3 beta-arrestin cells, luminescence, 90 min; Potency, µM (series often up to 76.9 µM), without a hit: at the highest dose activation, hits mostly activators; hit rate 4% among 2,300; AID 720506;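 also: potency is read from the fitted curve at half-maximal effect; 100% = dopamine control response; nearly all actives have a fitted effect of over 70% in size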
Target sequence (P35462 whole entry, looked up): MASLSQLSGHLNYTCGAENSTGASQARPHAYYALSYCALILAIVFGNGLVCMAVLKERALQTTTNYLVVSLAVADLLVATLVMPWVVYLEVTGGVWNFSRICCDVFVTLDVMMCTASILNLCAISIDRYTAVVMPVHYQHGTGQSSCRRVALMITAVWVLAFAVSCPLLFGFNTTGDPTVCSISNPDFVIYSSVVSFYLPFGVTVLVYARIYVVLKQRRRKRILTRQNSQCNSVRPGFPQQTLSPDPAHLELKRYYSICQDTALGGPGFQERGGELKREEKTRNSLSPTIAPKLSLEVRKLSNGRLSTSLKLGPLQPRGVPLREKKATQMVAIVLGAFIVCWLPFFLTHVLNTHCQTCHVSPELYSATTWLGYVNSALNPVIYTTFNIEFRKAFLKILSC
D2 ag-3 – counter-screen for D3 agonists: human D2 dopamine receptor agonism; AID 720507; shares compounds with D2 ag-2; DiscoveRx PathHunter D2 beta-arrestin, luminescence, 90 min; response scale: percent relative to full dopamine signal; Potency, µM (top dose mostly 76.9 µM), without a hit: top-dose activation, hits mostly activators; hit rate 5.9% among 2,300; also: potency is read from the fitted curve at half-maximal effect; % of control where 0% means no effect; nearly all actives have a fitted effect of over 70% in size
Numbers without * were called inactive; ? = inconclusive; . = not tested or not shown. Most compounds without a hit are left out; they make up all but 2.4% or so of the library. Unless noted, calls follow the shape of the dose curve; as a rule, active = well fitted activation curve with a large enough effect; inconclusive = small, poorly fitted or top-dose-only effect; inactive = flat fitted curve, though single readings scatter.

SMILES	D2 PAM-1	D2 ag-1	D2 PAM-2	D2 ag-2	D2 antag	D3 ag	D2 ag-3
COc1ccccc1N(C)S(=O)(=O)c1ccc(C(=O)NCC(C)C)cc1	-6	0	13	0	-13	.	.
Cc1ccc(N2C(=O)c3cccc4c(N5CCN(C)CC5)ccc(c34)C2=O)c2cccnc12	-8	-3	-15	32*	6	-7%	-1%
CCN(CC)S(=O)(=O)c1ccc(NC(=O)c2cc(C(=O)OC)cc([N+](=O)[O-])c2)cc1	5	3	-19	46*	0	9%	4%
CSc1ccccc1C(=O)NCC1CCCO1 (stereo unspecified)	-3	0	2	0	2	.	.
FC(F)(F)c1ccccc1NC(=S)N1CCN(c2ccccn2)CC1	2	-2	-5	41*	-8	3%	1%
COc1ccc(CNCCNC(=O)c2cccs2)cc1OC	-12	-1	-19	60*	39*	-3%	-4%
Cc1cccc(C(=O)NC(=S)NCc2ccccc2)c1	-8	-6	.	.	.	.	.
Cc1nn(C(C)C(=O)NCCCN2CCCCCC2)c(=O)c2cc3sccc3n12 (stereo unspecified)	-33	-5	-18	0	-14	.	.
O=C1C=C(c2ccc(C(=O)O)c(Cl)c2)C[C@@H](c2ccc3c(c2)OCO3)C1	-8	-5	.	.	.	.	.
O=C(Nc1c(C(=O)N2CCOCC2)cnn1-c1ccccc1)c1ccc([N+](=O)[O-])cc1	-9	7	2	0	-6	.	.
COc1ccc(CCNC(=O)CSc2cn(Cc3cccc(C)c3)c3ccccc23)cc1OC	-4	-2	-15	58*	-5	-8%	1%
COc1cc2c(cc1OC)CN(C(=O)CCCN1C(=O)c3ccccc3C1=O)CC2	3	-1	3	0	-14	.	.
COC(=O)[C@@H](CC(C)C)NS(=O)(=O)N(Cc1ccccc1)[C@@H](CC(C)C)C(=O)OC	-4	-3	-3	-1	2	-15%	-3%
COc1ccc(CN(Cc2ccco2)c2cnc(S(C)(=O)=O)nc2C(=O)Nc2ccc(F)cc2)cc1	.	.	2	3	.	.	.
CC(=O)c1ccc(OCC(O)CN2CCN(c3ccccn3)CC2)cc1 (stereo unspecified)	94*	47*	-20	83*	88*	?	4µM*
COc1ccc(S(=O)(=O)N2CCC(n3c(C)nc4cccnc43)CC2)cc1Cl	.	.	-1	6	.	.	.
O=S(=O)(CCc1nc2ccccc2s1)c1ccc(Cl)cc1	7	2	0	0	-8	.	.
OC(COCc1ccc(Cl)cc1)CN1CCN(c2ccccn2)CC1 (stereo unspecified)	-1	45*	-24	83*	84*	?	?
COc1cccc(-n2cc(CNC(=O)C3CCC(=O)N(C4CC4)C3)cn2)c1 (stereo unspecified)	3	8	2	0	19	-2%	5%
Cc1ccc(OC(=O)COc2ccccc2C)cc1	2	-1	7	-1	-15	.	.
CC(c1ccccc1)n1cc(C(=O)NCCN2CCOCC2)nn1 (stereo unspecified)	-2	-4	-7	1	-2	.	.
COc1cccc2c1cc1c(=O)n(CC(=O)N3CCN(c4cccc(C)c4)C(C)C3)nc(C)n12 (stereo unspecified)	.	.	.	0	.	.	.
Cc1noc(C)c1S(=O)(=O)N(CC(=O)NCc1ccccc1Cl)c1ccc(C(C)C)cc1	.	.	-3	1	.	.	.
CCCCN(CC)CCCNC(=O)CN1C(=O)CSc2ccc(S(=O)(=O)N3CCOCC3)cc21	-8	4	-18	23	-22	-6%	3%
CCOC(=O)c1c(N)n(-c2ccc(N)cc2)c2nc3ccccc3nc12	6	2	-14	44*	-1	-12%	-7%
CCCCn1c(N)c(N(CCOC)C(=O)Cn2c(=O)cnc3ccccc32)c(=O)[nH]c1=O	-6	8	0	1	-7	-4%	-3%

Source: PubChem BioAssay (National Center for Advancing Translational Sciences (NCATS))
